# Measured values from PubChem BioAssay (NCATS).
# A number with no mark means an inactive call. Inconclusive results are not listed. Where a call stands in place of a potency, no number is given. Calls of active or inactive are those of the source. Unless noted, calls come from the whole dose curve; as a rule, active = well fitted curve in the direction sought with a large enough effect; inconclusive = small, poorly fitted or top-dose-only effect, or another doubt; inactive = no such curve, though single readings can be large; an effect the other way counts as inactive or inconclusive.
# Legend:
# [1] = qHTS for Inhibitors of the Functional Ribonucleoprotein Complex (vRNP) of Lymphocytic Choriomeningitis Arenaviruses (LCMV): Viability assay - alamar blue signal for LCMV Primary Screen (AID 1347085; calls by dose curve; tested in HEK293 reporter line; note: nearly all actives have a fitted effect of over 80% in size)
# [2] = biological target: Nucleoprotein (Lymphocytic choriomeningitis virus (strain Armstrong)) (UniProt P09992); assay: qHTS for Inhibitors of the Functional Ribonucleoprotein Complex (vRNP) of Lymphocytic Choriomeningitis Arenaviruses (LCMV): LCMV Primary Screen - GLuc reporter signal (AID 1347086; calls by dose curve; note: nearly all actives have a fitted effect of over 70% in size)
# [3] = Inducers of the Endoplasmic Reticulum Stress Response (ERSR) in human glioma: Validation (AID 504836)
# Method in brief: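 Stably transfected U87-MG glioma cells carrying a GRP78-based luciferase sensor; 16 h compound incubation. Luminescence end-point read 10 min after Bright-Glo addition at room temperature.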
# [4] = Cytotoxicity counterscreen for inhibitors of SARS-CoV-2 cell entry (AID 1645845; calls by dose curve; note: nearly all actives have a fitted effect of over 50% in size)
# Method in brief: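 HEK293-ACE2 cells (Expi293F stably expressing human ACE2) seeded overnight, then compound for 1 h plus 48 h at 37C. Viability as ATP content by luminescence; normalized to wells with cells and media-only wells.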
# [5] = Primary qHTS to identify inhibitors of SARS-CoV-2 cell entry (AID 1645846; calls by dose curve; note: nearly all actives have a fitted effect of over 45% in size); conditions: activity change, negative = inhibition: at 57.1 µM (top of the series) unless noted
# Method in brief: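 Using luciferase-reporting pseudoviruses carrying Wuhan-Hu-1 spike, the screen tracks entry into stably ACE2-expressing cells over 48 hr. Activity is expressed relative to spike particles versus particles lacking any fusion protein.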
# [6] = system: Zika virus NS2B-NS3 protease; assay: Primary screen GU AMC qHTS for Zika virus inhibitors (AID 1347154); note: nearly all actives have a fitted effect of over 70% in size
# Method in brief: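 Unlinked Zika NS2B hydrophilic domain–NS3 protease complex at 25 nM in 10 mM Tris-HCl pH 8.0, 0.01% Tween 20, with an AMC peptide substrate. Fluorescence change (340/450 nm) over 15 min at room temperature, normalized to controls, fitted to 4-parameter Hill.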
# Furin (Homo sapiens) = Furin (Homo sapiens) (UniProt P09958); assay: Furin counterscreen qHTS for Zika virus inhibitors (AID 1347149);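 note: purified recombinant full-length human furin enzyme at 5 nM; fluorescence gain from furin cutting a BOC-RVRR-AMC peptide substrate over 15 min; top concentration of the series differs between compounds; nearly all actives have a fitted effect of over 70% in size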
# Method in brief: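 Fluorogenic cleavage of BOC-RVRR-AMC (2 microM final, Km ~15 µM) was monitored (ex 340, em 450 nm) at 37C after 15 min RT preincubation of 5 nM furin with compounds in HEPES pH 7.0 buffer with CaCl2 and Triton X-100. Percent inhibition was fitted to a 4-parameter Hill curve.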
# [7] = system: Zika virus NS2B-NS3 protease (linked construct); assay: Confirmatory screen NINDS AMC qHTS for Zika virus inhibitors (AID 1347152);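 note: AMC fluorescence gain from cleaved Bz-Nle-KRR-AMC substrate over 15 min; top concentration of the series differs between compounds; nearly all actives have a fitted effect of over 70% in size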
# Method in brief: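 Concentration-response confirmation used the NINDS linked protease (NS2B hydrophilic domain joined to NS3 protease domain), 1 nM, with a 15-min compound preincubation. Substrate, Nle-KRR-AMC at 10 microM, was read by UV fluorescence before and after 15 min.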
# [8] = system: Zika virus NS2B-NS3 protease (unlinked complex); assay: Confirmatory screen GU AMC qHTS for Zika virus inhibitors (AID 1347153); note: nearly all actives have a fitted effect of over 70% in size
# Method in brief: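 Unlinked enzyme 25 nM, Tris pH 8.0/0.01% Tween 20; cpd 15 min RT, dark; + AMC substrate 10 µM (Km 18.3 µM); 340/450 nm read at t0 and 15 min; % inhibition → 4-param fit.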
# [9] = Confirmation and Secondary Assay for Modulators of Hemoglobin Beta Chain Splicing at IVS2 654 locus (AID 910);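 note: HeLa cells stably carrying EGFP split by mutant beta-globin IVS2-654 intron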
# Method in brief: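 HeLa cells stably expressing EGFP interrupted by β-globin IVS2-654 intron, seeded overnight in Opti-MEM/2% FCS, then treated 2 days at 37 °C. Restored splicing read as total peak GFP intensity per well by laser scanning cytometry (488 nm excitation, 500–520 nm emission); 500 nM antisense PNA as control.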
# [10] = Confirmation and Secondary Assay for Modulators of Hemoglobin Beta Chain Splicing at IVS2 705 locus (AID 930);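 note: HeLa cells stably expressing the EGFP-705 splicing reporter; GFP fluorescence per well restored by corrected splicing of the IVS2-705 intron in EGFP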
# Method in brief: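 HeLa IVS2-705 EGFP reporter cells, 500/well, compound 2 d at 37C; correct splicing yields fluorescent EGFP. Control: 500 nM antisense PNA. Read-out: total peak GFP intensity.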
# [11] = Confirmatory screen GU Rhodamine qHTS for Zika virus inhibitors qHTS (AID 1347157)
# Method in brief: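 Buffer 10 mM Tris-HCl pH 8.0, 0.01% Tween 20. Unlinked protease 25 nM; compound preincubation 15 min, RT, protected from light. Substrate Rhod110, 1.5 microM; ~15% conversion in 15 min.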
# [12] = Confirmatory screen NINDS Rhodamine qHTS for Zika virus inhibitors (AID 1347161); note: potency is the fitted concentration of half-maximal effect; nearly all actives have a fitted effect of over 60% in size
# Method in brief: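 qHTS dose-response: 25 nM linked protease, pH 8.0 Tris/Tween buffer, cpd titration, 15 min RT preinc, 1.5 microM Rhod110 peptide, 15 min reaction (~15% conversion), Ex480/Em540; 4-parameter Hill fit.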
# [13] = system: Zika virus NS2B-NS3 protease (linked); assay: 384 well plate NINDS AMC confirmatory qHTS for Zika virus inhibitors (AID 1347163); conditions: Recombinant NS2B-NS3 protease, Ac-VKTGKR-AMC fluorescence; note: potency is the fitted concentration of half-maximal effect; nearly all actives have a fitted effect of over 50% in size
# Method in brief: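 Linked NS2B-NS3 protease (final 5 nM, 30 nM or 60 nM) was preincubated with compounds (final up to 1 mM) for ~15 minutes. Ac-VKTGKR-AMC substrate (final 30 microM) then reacted for 25 minutes at room temperature in the dark. Fluorescence (ex 355/em 460 nm) was normalized to no-enzyme and no-inhibitor controls.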
# [14] = system: Zika virus NS2B-NS3 protease (linked construct); assay: 384 well plate NINDS Rhodamine confirmatory qHTS for Zika virus inhibitors (AID 1347164); note: potency is the fitted concentration of half-maximal effect; nearly all actives have a fitted effect of over 65% in size
# Method in brief: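 Cleavage of Ac-LKRR-Rhodamine 110 (10 microM final) by linked protease (final 5, 30 or 60 nM) was followed as fluorescence at 485/538 nm after 25 min, room temperature, dark. Compounds preincubated ~15 min.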
# [15] = Tertiary RLuc qRT-PCR qHTS assay for Zika virus inhibitors (AID 1347169); note: nearly all actives have a fitted effect of over 55% in size; note: potency is the fitted concentration of half-maximal effect; for activity change, negative = inhibition: top concentration of the series differs between compounds
# Method in brief: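 Inhibition of ZIKV-RLuc replication in Vero cells, read as Renilla luminescence 1-1.5 hrs after live-cell substrate addition, following 48-72 hrs infection at MOI 1-2 in presence of compound.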
# [16] = Vero cells viability qHTS for Zika virus inhibitors (AID 1347167)
# Method in brief: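 Cells seeded at 2.5 x 10^5 cells/mL in DMEM with 4% FBS and attached overnight at 37 degrees C, then exposed to compound for 24 to 48 hours. Viability read as ATP content by CellTiter Glo luminescence.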
# Chain of Furin (Homo sapiens) (P09958 whole entry, looked up): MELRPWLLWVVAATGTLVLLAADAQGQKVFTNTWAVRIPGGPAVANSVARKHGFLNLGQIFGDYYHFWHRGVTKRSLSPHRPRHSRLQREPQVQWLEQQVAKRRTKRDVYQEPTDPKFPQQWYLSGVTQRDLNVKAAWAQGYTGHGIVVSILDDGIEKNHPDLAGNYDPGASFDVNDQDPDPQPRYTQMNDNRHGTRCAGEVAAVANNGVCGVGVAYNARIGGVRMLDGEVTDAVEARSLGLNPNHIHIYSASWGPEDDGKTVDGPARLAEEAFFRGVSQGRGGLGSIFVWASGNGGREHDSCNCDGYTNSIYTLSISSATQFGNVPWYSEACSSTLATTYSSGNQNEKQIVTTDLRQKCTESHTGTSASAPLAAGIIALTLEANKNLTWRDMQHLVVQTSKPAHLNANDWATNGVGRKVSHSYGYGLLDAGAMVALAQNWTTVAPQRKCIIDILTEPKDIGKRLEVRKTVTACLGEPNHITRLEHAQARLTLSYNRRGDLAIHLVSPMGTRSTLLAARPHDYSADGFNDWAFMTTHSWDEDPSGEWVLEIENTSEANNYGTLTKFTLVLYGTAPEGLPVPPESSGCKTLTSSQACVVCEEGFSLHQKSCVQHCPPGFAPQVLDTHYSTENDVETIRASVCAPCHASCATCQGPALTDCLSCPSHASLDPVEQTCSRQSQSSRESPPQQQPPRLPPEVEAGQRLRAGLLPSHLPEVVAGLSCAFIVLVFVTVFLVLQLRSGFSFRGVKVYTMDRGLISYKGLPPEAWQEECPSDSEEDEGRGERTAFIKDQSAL
# Chain of Nucleoprotein (Lymphocytic choriomeningitis virus (strain Armstrong)) (P09992 whole entry, looked up): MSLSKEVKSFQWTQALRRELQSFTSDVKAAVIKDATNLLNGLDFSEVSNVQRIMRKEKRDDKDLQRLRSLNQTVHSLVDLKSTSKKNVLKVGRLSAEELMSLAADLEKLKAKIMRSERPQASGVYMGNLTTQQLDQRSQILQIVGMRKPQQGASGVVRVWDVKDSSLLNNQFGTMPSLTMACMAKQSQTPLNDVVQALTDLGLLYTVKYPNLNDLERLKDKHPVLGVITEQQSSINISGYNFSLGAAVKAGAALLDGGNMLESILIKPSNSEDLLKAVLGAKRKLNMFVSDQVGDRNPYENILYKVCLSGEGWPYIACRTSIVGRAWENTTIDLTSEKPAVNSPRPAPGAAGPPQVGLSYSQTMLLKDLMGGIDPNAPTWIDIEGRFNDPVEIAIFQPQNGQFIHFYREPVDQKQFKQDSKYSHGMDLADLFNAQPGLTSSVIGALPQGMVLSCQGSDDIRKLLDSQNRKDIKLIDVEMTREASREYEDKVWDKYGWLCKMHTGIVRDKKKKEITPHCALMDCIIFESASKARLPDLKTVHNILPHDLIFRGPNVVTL
smiles,measurement,setting,value
NC(=O)c1nnn(Cc2cc(Cl)c(C(=O)c3ccc(Cl)cc3)c(Cl)c2)c1N,Potency,[1],inactive
same,Potency,[2],inactive
O=C1NC(=O)/C(=C/c2ccc3nccnc3c2)S1,outcome,[3],inactive
same,Potency,[1],inactive
same,Potency,[4],inactive
same,Potency,[5],inactive
C[C@@]12C=Cc3occc3[C@H]1CC[C@@]13C[C@@H](CC[C@H]12)[C@@](O)(CO)C3,Potency,[1],inactive
same,Potency,[2],inactive
N#CC(C#N)=Cc1cc(O)c(O)c([N+](=O)[O-])c1,Potency,[6],inactive
COc1ccc(Cn2ccc3ccc(C(=O)NO)cc32)cc1,Potency,[2],inactive
same,Potency,[4],inactive
O=C(CC(O)CCc1ccccc1)c1ccc(O)cc1 (configuration not stated),Potency,[2],inactive
COc1cc2c(cc1OCC1CCCC1)N([S+](=O)([O-])c1ccc(Oc3ccccc3)cc1)CC21CCN(CC(=O)O)CC1,Potency,Furin (Homo sapiens),inactive
same,Potency,[7],inactive
same,Potency,[8],inactive
c1ccc2sc(C3(NCC4CC4)CCCCC3)cc2c1,Potency,[6],inactive
O=c1c(O)c(-c2ccc(O)c(O)c2)oc2c(O)c(O)cc(O)c12,Potency,[9],inactive
same,outcome,[10],inactive
same,Potency,Furin (Homo sapiens),inactive
same,Potency,[11],22.4 µM (active)
same,Potency,[12],11.2 µM (active)
same,Potency,[13],158 µM (active)
same,Potency,[14],100 µM (active)
same,"activity change, negative = inhibition",[15],35.9% [at 5.25 µM]
C[C@H]1O[C@@H](O[C@H]2[C@@H](O)C[C@@H](O[C@H]3[C@@H](O)C[C@H](O[C@H]4CC[C@@]5(C)[C@H](CC[C@@H]6[C@@H]5CC[C@]5(C)[C@@H](C7=CC(=O)OC7)CC[C@]65O)C4)O[C@@H]3C)O[C@@H]2C)C[C@H](O)[C@@H]1O,Potency,Furin (Homo sapiens),inactive
same,Potency,[16],inactive
same,Potency,[15],0.0537 µM (active)
